In the library only some 18% were active in any assay of this set; here they are far more common.
HepG2 tox – qHTS for Inhibitors of TGF-b: Cytotox Counterscreen; Potency, µM (doses to about 46.1 µM), actives largely listed as cytotoxic; HepG2 CAGA-GFP viability, ATP luminescence, 18 h; 410,000 compounds, 0.76% hits; AID 588856, 2011
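CellTiter-Glo luminescence gave cytotoxicity after 18 hours at 37 degrees C. The cells were HepG2 CAGA-GFP in 1% FBS DMEM, stimulated with 500 pg/mL TGF-beta after compound addition. %Activity was normalised to no-cell wells (complete cell-killing) and DMSO (no toxicity), and curves were fitted and classified.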
DT40 TDP1 no CPT – qHTS for Inhibitors of human tyrosyl-DNA phosphodiesterase 1 (TDP1): qHTS in cells in absence of CPT | 420,000 compounds, 15% hits | AID 686978, 2013 | Potency, µM (highest dose often 46.2 µM), hits mostly inhibitors | DT40 Tdp1-/- hTDP1 cells, no CPT, ATP luminescence, 48 h; note: nearly all actives have a fitted effect of over 55% in size
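No-CPT arm: Tdp1-/-;hTDP1 DT40 cells (400/well) plus compounds, incubated ≥48 hr at 37 °C. Readout CellTiter-Glo luminescence.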
IL1B secr inh – qHTS for Inhibitors of Inflammasome Signaling: IL-1-beta AlphaLISA Primary Screen; 360,000 compounds, 4.7% hits; THP-1 LPS/ATP IL-1B secretion, AlphaLISA, 16 h; stronger effect = lower value; activity change, % at 57.5 µM; in the data active = activity change below about -50%; inconclusive = mostly about -30% to -49%
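THP-1 cells pretreated 1 hr with compounds (up to 57.5 uM final), then stimulated with LPS (250 ng/mL final) plus ATP (1.25 mM final); secreted IL-1B measured by AlphaLISA after 16 hr, decreased signal indicating inhibition.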
TGFb SMAD3 inh – qHTS for Inhibitors of TGF-b. HepG2 CAGA-GFP TGF-b/SMAD3 reporter, GFP fluorescence, 18 h; TGF-beta stimulated, 500 pg/mL final. Potency, µM (series often up to 46.1 µM), usual class: inhibitors. 410,000 compounds, 1.2% hits. AID 588855, 2011; note: nearly all actives have a fitted effect of over 65% in size
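Cell-based qHTS in HEPG2 carrying a CAGA-GFP Smad reporter; compounds added before 500 pg/mL final TGF-beta, 18 h incubation at 37 degrees C, GFP fluorescence quantified per cell by imaging cytometry.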
TDP1 inh – qHTS Assay for Inhibitors of Tyrosyl-DNA Phosphodiesterase (TDP1); Tyrosyl-DNA phosphodiesterase 1 (Homo sapiens), Q9NUW8; recombinant TDP1, AlphaScreen DNA substrate cleavage; Potency, µM (series often up to 130 µM), hits mostly inhibitors; 350,000 compounds, 0.28% hits; AID 485290, 2010; note: nearly all actives have a fitted effect of over 40% in size
Target sequence (Q9NUW8 whole entry, looked up): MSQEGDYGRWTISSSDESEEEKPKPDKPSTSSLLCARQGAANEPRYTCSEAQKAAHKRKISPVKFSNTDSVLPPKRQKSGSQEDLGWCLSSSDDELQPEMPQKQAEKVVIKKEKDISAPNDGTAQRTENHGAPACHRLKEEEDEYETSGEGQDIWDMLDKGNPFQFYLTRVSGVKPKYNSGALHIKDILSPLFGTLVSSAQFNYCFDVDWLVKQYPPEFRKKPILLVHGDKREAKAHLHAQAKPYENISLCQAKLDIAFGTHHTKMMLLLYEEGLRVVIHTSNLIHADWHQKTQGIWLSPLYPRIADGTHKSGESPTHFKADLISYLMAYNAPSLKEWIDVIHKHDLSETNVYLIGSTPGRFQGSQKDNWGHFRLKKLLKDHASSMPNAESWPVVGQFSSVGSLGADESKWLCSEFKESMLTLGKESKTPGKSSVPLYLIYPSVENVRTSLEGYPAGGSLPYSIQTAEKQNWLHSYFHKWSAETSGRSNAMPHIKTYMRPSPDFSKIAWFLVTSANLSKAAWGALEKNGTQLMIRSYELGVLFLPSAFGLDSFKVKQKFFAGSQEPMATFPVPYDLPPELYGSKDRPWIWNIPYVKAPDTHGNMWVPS
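Recombinant E. coli-expressed Tdp1 (1 nM) preincubated with compound 15 min at RT, then 5'-biotin/3'-phosphotyrosine-FITC DNA substrate (15 nM) added for 5 min. AlphaScreen beads (10 ug/ml) added, 10 min RT; tyrosine-FITC cleavage read as signal loss.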
TDP1 cell CPT – qHTS for Inhibitors of human tyrosyl-DNA phosphodiesterase 1 (TDP1): qHTS in cells in presence of CPT; chicken DT40 Tdp1-/-;hTDP1 cells + 20 nM CPT, ATP luminescence, 48 h; Potency, µM (highest dose often 46.2 µM), hits mostly inhibitors; 420,000 compounds, 12% hits; note: nearly all actives have a fitted effect of over 55% in size
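Chicken DT40 Tdp1-/- cells complemented with human TDP1, 400 cells/well, exposed to compounds plus 20 nM camptothecin for at least 48 h at 37 C; viability read as ATP content by CellTiter-Glo luminescence.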
A number is an active result; 0 = inactive; ? = inconclusive; - = no result given; [ ] = another dose, or the depositor's remark. Unless noted, calls come from the whole dose curve; as a rule, active = well fitted curve in the direction sought with a large enough effect; inconclusive = small, poorly fitted or top-dose-only effect, or another doubt; inactive = no such curve, though single readings can be large; an effect the other way counts as inactive or inconclusive.

SMILES	HepG2 tox	DT40 TDP1 no CPT	IL1B secr inh	TGFb SMAD3 inh	TDP1 inh	TDP1 cell CPT
CCc1nccn1CCC(=O)N1CCCC(Nc2ccc(C(C)C)cc2)C1 (configuration not stated)	0	18µM	0	0	0	?
Cc1onc(-c2ccccc2)c1C(=O)N1CCCC(C(F)(F)F)C1 (configuration not stated)	0	0	0	0	0	?
COc1ccc(CNc2ncc(-c3cccc([N+](=O)[O-])c3)n2C)c(OC)c1OC	0	?	0	0	-	?
COc1cc2c(Cc3ccccc3)cncc2cc1O	0	?	0	0	-	?
O=C(Nc1ccc(S(=O)(=O)N2CCOCC2)cc1)c1cc([N+](=O)[O-])ccc1Cl	0	?	0	0	0	16µM
CC(C)(C)c1cc(Cl)ccc1OCCOCCN1CCCC1	0	13µM	-74.6	?	0	?
Cc1ccc(C)c(OCCn2c(CCNC(=O)C3CCCCC3)nc3ccccc32)c1	0	-	-	0	0	-
Cc1cc(C(=O)CCl)c(C)n1CCc1ccccc1	7.9µM	4.6µM	-100	?	0	3.3µM
COc1cccc(CN2CCC2(C)C(=O)NCc2cccc(C(F)(F)F)c2)c1OC (configuration not stated)	0	13µM	0	0	-	13µM
O=c1c2nnn(-c3ccccc3)c2ncn1C/C=C/c1ccccc1	0	26µM	0	0	-	0
O=C(Nc1cccnc1)c1cccc(-c2cc3ccccc3oc2=O)c1	0	0	0	0	0	0
C/C=C/c1ccc(OCCCCN2CCN(CC)CC2)c(OC)c1	0	29µM	0	0	0	?
CCCCCn1c(CCNC(=O)c2cccs2)nc2ccccc21	0	?	-77	0	0	?
c1ccc(-[n+]2nc(Nc3cccc4ccccc34)sc2-c2c3ccccc3cc3ccccc23)cc1	0	15µM	0	?	0	?
COc1ccc(Cn2ccc3nc(C)c(C(=O)N4CCN(c5cc(C)ccc5C)CC4)cc3c2=O)cc1	0	23.1µM	-	15.8µM	0	20.6µM
O=C(NNC(=S)NC(=O)c1ccc(Br)cc1)c1cccc([N+](=O)[O-])c1	0	16µM	0	?	-	18µM
COc1ccc(C(C(=O)NC(C)(C)C)N(C[C@H]2CC[C@@H]([C@@H]3CC[C@H](CO)O3)O2)C(=O)c2ccccc2)cc1 (some centres not stated)	0	0	0	?	0	0
O=C(NCCc1nc2ccccc2n1CCCOc1ccccc1Cl)C1CCCCC1	0	7.1µM	-	0	0	10µM
O=C(NCc1cccnc1)Nc1ccc(Cl)cc1Cl	0	0	0	0	0	0
CCC(=O)c1cn(/C(=C\C(=O)OC(C)(C)C)CCC(OC)OC)cc1CC	0	?	0	0	0	?
CCn1c(C)c(C)c2cc(C(=O)NCCc3cc(OC)c(OC)c(OC)c3)ccc21	0	3.7µM	-	0	0	4.1µM
CN(C)CCCNC(=O)C(=O)NCC(c1ccc2c(c1)OCO2)N1CCOCC1 (configuration not stated)	0	0	-	0	0	0
COc1ccc(OC)c(N(CC(=O)NC2CC3CCC2C3)S(=O)(=O)c2ccccc2)c1 (configuration not stated)	0	?	-67	?	-	?
O=C(CSC1=N/C(=C/c2ccc(Cl)c(Cl)c2)C(=O)N1c1ccccc1F)NC1CC1	0	16µM	0	?	0	16µM
O=C(/C=C/c1ccc(Cl)c([N+](=O)[O-])c1)Nc1ccc(NC(=O)c2ccco2)cc1	0	0	0	0	0	0
SMILES	HepG2 tox	DT40 TDP1 no CPT	IL1B secr inh	TGFb SMAD3 inh	TDP1 inh	TDP1 cell CPT
Cc1ccc(OCC(=O)Nc2cccc(-c3nnc(-c4ccccc4)o3)c2)c(C)c1	0	11.6µM	0	0	0	11.6µM
CCCCOC(=O)c1ccc(OC(=O)c2cccnc2)cc1	0	0	0	0	0	0
OCCN1CCN(CC/C=C2/c3ccccc3Sc3ccc(C(F)(F)F)cc32)CC1	7.08µM	9.44µM	?	?	0	20.6µM
CC(C(=O)OCC(=O)c1ccccc1)N1C(=O)C2C3CCC(C3)C2C1=O (configuration not stated)	0	0	0	0	0	0
COC(=O)[C@@]1(Cc2ccccc2)[C@H]2c3cc(C(=O)N4CCCC4)n(CCO)c3C[C@H]2CN1C(=O)c1ccccc1	-	-	-	-	0	-
Cc1[nH]n(-c2ccccc2)c(=O)c1N=Nc1c(O)cc(S(=O)(=O)N(C)C)c2ccccc12	0	6.51µM	0	?	-	6.51µM
Cc1cc(C)cc(OCC(=O)N2CCC(c3nc4ccccc4o3)CC2)c1	0	16.4µM	-	0	0	?
CCCN(C(=O)CSc1nnc(-c2ccc3c(c2)OCO3)o1)C1CCS(=O)(=O)C1 (configuration not stated)	0	?	0	0	-	0
CC(=O)N1C[C@H]2CON(C)[C@H]2C[C@H]1c1ccccc1	0	0	0	0	-	0
O=C(Nc1ccc([N+](=O)[O-])cc1)c1cccc([N+](=O)[O-])c1	0	0	0	0	-	0
COc1ccc(-c2ccc(C(=O)NCc3ccccc3)c3occc23)c(C)c1	0	?	?	?	-	23µM
CCOc1ccc(-c2c(C)nn3c(C)c(C(=O)NCc4ccc(C)o4)cnc23)cc1OCC	0	?	-	0	0	?
COc1ccccc1NC(=O)c1sc2nc(N3CCOCC3)c3c(c2c1N)CCCC3	0	?	0	0	0	?
O=C(CCNS(=O)(=O)c1ccccc1C(F)(F)F)N1CCN(C(c2ccccc2)c2ccccc2)CC1	0	8.2µM	0	0	0[0.505 µM]	11.6µM
CN1OC[C@@H]2CN(C(=S)NCCc3ccccc3)[C@H](c3ccccc3Br)C[C@@H]21	0	16µM	0	?	-	?
CCOc1cc(/C=N/NC(=O)CN(CCc2ccccc2)S(=O)(=O)c2ccc(NC(C)=O)cc2)ccc1O	0	18.4µM	?	0	0	?
O=C(Nc1ccccn1)c1cc(-c2ccc(Cl)s2)nc2ccccc12	0	?	0	0	0	?
Cc1cc(C(=O)CCC(=O)N(C)CC(=O)Nc2ccc(OC(F)(F)F)cc2)c(C)s1	0	?	0	0	0	?
O=C(CCCn1c(=S)[nH]c2cc3c(cc2c1=O)OCO3)N1CCN(c2ccc(Cl)cc2)CC1	0	18µM	0	0	0	?
CCOC(=O)C1=C(c2ccccc2)OC(N)=C(C#N)C1c1cccs1 (configuration not stated)	0	0	0	0	0	0
CC(=O)Oc1cc(O)c2c(=O)c(OC(C)=O)c(-c3ccc(OC(C)=O)c(OC(C)=O)c3)oc2c1	0	21µM	0	0	-	?
